LGR2 inh: blocks bursicon-induced cAMP signaling via Drosophila LGR2; 0.35% of 380,000 active; HEK293 LGR2, CRE-luciferase, bursicon-stimulated, 4 h; AID 720647; inhibition, % at 9.99 µM;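 active = drop in luminescence signal, shown as inhibition above about 50% in the replicate tests, limit read from the data, passing the limit was not always enough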;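 also: agonist challenge used bursicon conditioned medium at about half maximal strength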
EWS-Fli inh: EWS/Fli transcriptional activity inhibition; A673 NR0B1-luciferase reporter, viability-normalised; inhibition, % at 12.6 µM; 0.67% of 350,000 active; AID 651661;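 active = mean inhibition of at least 50% after viability correction, with every replicate also passing that limit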;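 also: firefly luciferase signal divided by Alamar Blue viability fluorescence both relative to DMSO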
KKLEB cytotox: CF airway cell cytotoxicity counter-screen. KKLEB CF airway cells viability, ATPlite luminescence, overnight; stronger effect = lower value; cells stimulated with P. aeruginosa culture filtrate. activity change (cytotoxicity), % at 5 µM. 0.36% of 360,000 active;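 active = corrected activity change at or below -50% at 5 µM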
CF NFkB inh: blocks PAF-induced NF-kB reporter in cystic fibrosis cells. KKLEB NF-kB-GFP reporter, GFP fluorescence overnight. inhibition, % at 5 µM. 0.86% of 360,000 active;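 active = at least 50% inhibition at 5 µM, scaled per plate between neutral and stimulator controls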;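 also: PAF is a Pseudomonas aeruginosa culture filtrate used as stimulus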
TROY signal inh: TROY signaling inhibition. inhibition, % at 10 µM. Q293 LMP1-TROYcd NF-kB luciferase reporter, 4 h. 0.98% of 360,000 active;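 active = compounds whose plate-normalised and pattern-corrected inhibition of the luciferase reporter signal at the single screening dose is 50% or more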
TWEAK Fn14 block: blocks TWEAK-Fn14 interaction in a reporter cell assay | TWEAK-stimulated Fn14 reporter cells, luciferase luminescence, 8 h | inhibition, % at 10 µM | 2% of 360,000 active | AID 1159606; in the data active = inhibition above about 50%
Hits are given with their value; i = inactive; ? = inconclusive; nt = no result shown. Rows were chosen to be rich in hits. Some 2.6% of all compounds tested hit in one or more screens of this group.

SMILES | LGR2 inh | EWS-Fli inh | KKLEB cytotox | CF NFkB inh | TROY signal inh | TWEAK Fn14 block
CCSc1nc(N2CCCCC2)c2c(c1C#N)CCCC2 | nt | nt | i | i | nt | 93.9
CC(C)NC(=O)N1C[C@H]2[C@@H](c3ccccc31)[C@H](CO)N2Cc1ccc(Cl)cc1 | i | i | nt | nt | nt | nt
CCc1nnc(NC(=O)c2nc(S(=O)(=O)Cc3cccc(C)c3)ncc2Cl)s1 | i | nt | -90 | 90 | i | 97
Cc1nc(-c2ccc(NC(=O)c3ccccc3)cc2)cs1 | i | i | i | i | i | 67.8
CC(=O)Nc1ccc(CNc2ncnc3ccc(-c4c(C)noc4C)cc23)cc1 | i | 70 | i | i | i | i
Cc1c(C#N)c(NC(=O)CCl)n(Cc2ccc(F)cc2)c1C | i | i | -58 | 73 | i | i
Cc1ccc(S(=O)(=O)NCCSc2nnnn2-c2ccc(C(N)=O)cc2)cc1 | i | i | i | i | i | i
N#C/C(=C(/O)COc1ccc(Cl)cc1)c1nc2ccccc2s1 | i | i | i | 50 | i | i
C[C@@H]1CCCCO[C@@H](CN(C)C(=O)CCC(F)(F)F)[C@@H](C)CN([C@@H](C)CO)C(=O)c2cc(NC(=O)CCC(F)(F)F)ccc2O1 | i | i | nt | nt | nt | nt
COc1ccc(CNC(=O)C[C@H]2CC[C@@H](NC(=O)Nc3ccc4c(c3)OCO4)[C@@H](CO)O2)cc1 | i | i | nt | nt | nt | nt
O=C(Cn1ncc(Cl)c(Cl)c1=O)N1CCc2ccccc21 | 70 | 54 | -88 | 103 | i | 101
Cc1ccc(OCC(=O)Nc2ccc(O)c(-c3nc4ccccc4o3)c2)cc1 | nt | nt | -60.8 | 70.3 | i | i
O=C(Nc1cccc(-c2csc(Nc3cccc(C(F)(F)F)c3)n2)c1)c1ccccc1 | i | i | i | i | i | i
C[C@@H]1CN([C@@H](C)CO)C(=O)Cc2cc(NC(=O)Nc3cccc4ccccc34)ccc2O[C@@H]1CN(C)Cc1ccc(Oc2ccccc2)cc1 | i | i | nt | nt | nt | nt
O=C(CSCC(=O)N1CCCCC1)Nc1nc(-c2ccc(Cl)s2)cs1 | i | i | i | i | i | 69
O=C1CN(S(=O)(=O)Cc2ccccc2)C[C@H]2[C@@H](c3ccc(C#Cc4cccc(F)c4)cc3)[C@H](CO)N12 | i | nt | nt | nt | nt | nt
CCS(=O)(=O)N1[C@H](CO)[C@@H](c2ccc(C#CCC3CCCC3)cc2)[C@@H]1C#N | i | i | nt | nt | nt | nt
COc1ccccc1C1CCN(C(=O)c2ccccc2)CC1 | i | i | i | i | i | i
CCC(=O)Nc1ccc(N2CCN(C(=O)c3ccccc3C)CC2)cc1 | nt | nt | i | i | i | i
O=C(COC(=O)c1ccccc1[N+](=O)[O-])c1ccc2c(c1)OCO2 | 85 | i | i | i | 78 | 78
COc1ccc2oc(=O)c(-c3csc(Nc4ccc(O)cc4)n3)cc2c1 | i | nt | i | i | i | 68
COc1ccccc1-n1cc2c([N+](=O)[O-])cc([N+](=O)[O-])cc2n1 | i | i | i | i | i | 51
COCCCNC(=O)C(=O)Nc1ccc2c(c1)N(S(=O)(=O)c1cccs1)CCC2 | i | 63 | i | i | i | i
CCOC(=O)c1c(NC(=S)Nc2ccc(Cl)cc2)sc(C)c1C | i | nt | i | i | i | i
CC(Oc1ccc(F)cc1)C(=O)Nc1nc(-c2ccccn2)cs1 (stereo not given) | i | i | i | i | 74 | i
SMILES | LGR2 inh | EWS-Fli inh | KKLEB cytotox | CF NFkB inh | TROY signal inh | TWEAK Fn14 block
CC1=NN(C(N)=S)C(=O)C1N=Nc1cccc(C(=O)O)c1 (stereo not given) | 61 | i | i | i | i | i
CC(C)Nc1ccc(Nc2ccnc3cc4ccccc4cc23)cc1 | 74 | i | i | i | i | i
CC(=O)/C(N=Nc1ccc2c(c1)OCCO2)=C(\C)O | i | i | i | i | i | 77
COc1ccc(/C(N)=N/OC(=O)c2ccco2)cc1 | 69.0 | i | i | i | 55.8 | 64.1
CC(C)NC(=O)c1cnc(N2CCN(c3ccccn3)CC2)c2ccccc12 | nt | nt | i | i | i | i
C[C@@H]1CCCCO[C@H](CN(C)S(=O)(=O)c2ccc(Cl)cc2)[C@H](C)CN([C@@H](C)CO)C(=O)c2cc(NS(C)(=O)=O)ccc2O1 | i | i | nt | nt | nt | nt
C[C@H](CO)N1C[C@H](C)[C@H](CN(C)Cc2ccc(Oc3ccccc3)cc2)Oc2ccc(NC(=O)Nc3ccc(C(F)(F)F)cc3)cc2C1=O | i | 56 | nt | nt | nt | nt
CC(C)C#Cc1ccc2c(c1)O[C@@H](CN(C)C(=O)c1ccccn1)[C@@H](C)CN([C@H](C)CO)S2(=O)=O | i | i | nt | nt | nt | nt
C[C@H](CO)N1C[C@H](C)[C@@H](CN(C)Cc2ccccc2)Oc2ccc(NC(=O)Nc3cccc4ccccc34)cc2CC1=O | i | 56 | nt | nt | nt | nt
C[C@@H]1CN([C@@H](C)CO)S(=O)(=O)c2ccc(-c3cccc(C#N)c3)cc2O[C@@H]1CN(C)C(=O)Nc1ccccc1F | i | i | nt | nt | nt | nt
C[C@@H]1CN([C@@H](C)CO)C(=O)c2cc(-c3ccc(F)cc3)cnc2O[C@@H]1CN(C)Cc1cccnc1 | i | i | nt | nt | nt | nt
COc1ccc2nc(NC(=S)NC(=O)c3ccco3)sc2c1 | i | nt | i | i | 51 | i
O=C(Nc1ccccc1)N1CCSCC1 | i | nt | i | i | nt | 73
COc1ccc(-c2ccc(C3[C@H]4CNC[C@@H]3N4Cc3ccc4c(c3)OCO4)cc2)cc1 (stereo not given in full) | i | i | nt | nt | nt | nt
COc1cccc(-c2ccc([C@H]3[C@@H](CO)N4CCCCN(C(=O)NC(C)C)C[C@@H]34)cc2)c1 | i | nt | nt | nt | nt | nt
COc1ccc(-c2csc(/C(C#N)=C/Nc3ccc4c(c3)OCCO4)n2)cc1 | i | i | -63.5 | 62.1 | i | i
COc1ccc2cc(-c3cc(C(=O)OCC(=O)Nc4c(C)n(C)n(-c5ccccc5)c4=O)c4ccccc4n3)ccc2c1 | ? | nt | i | i | i | 60
CCOc1cccc(NC(=O)/C(C#N)=C\c2cn(CC(=O)O)c3ccccc23)c1 | i | i | i | i | i | i
COc1ccc(NC(=O)Nc2ccc3c(c2)C(=O)N([C@@H](C)CO)C[C@@H](C)[C@@H](CN(C)Cc2ccc(C(F)(F)F)cc2)OCCCC[C@@H](C)O3)cc1 | i | i | nt | nt | nt | nt
COc1ccc(NC(=O)N[C@H]2CC[C@@H](CCNC(=O)c3ccccc3F)O[C@H]2CO)cc1 | i | i | nt | nt | nt | nt
CCCNC(=O)N[C@H]1CC[C@H](CCn2cc(C3CC3)nn2)O[C@H]1CO | i | i | nt | nt | nt | nt
CC(=NNc1nc2ccccc2s1)c1ccncn1 | i | i | i | i | i | i
COc1ccc(S(=O)(=O)c2cnc3ccccc3n2)cc1 | i | i | i | i | i | i
CCS(=O)(=O)Nc1ccc2c(c1)C(=O)N(C)C[C@@H](OC)[C@H](C)CN(C(=O)C1CCC1)[C@H](C)CO2 | i | i | nt | nt | nt | nt
Cc1ccc(C(=O)OCC(=O)c2cc(C)n(CC3CCCO3)c2C)cc1 (stereo not given) | i | i | i | i | 72 | 64
C[C@@H]1CN([C@@H](C)CO)C(=O)c2cc(NC(=O)CCN3CCOCC3)ccc2O[C@@H]1CN(C)Cc1ccc(Cl)c(Cl)c1 | i | nt | nt | nt | nt | nt
